# Reference: article PMC4336329 (PLoS ONE, 2015)
# Hit rate of the full screen: of about 310,000 compounds, about 14,000 (4.5%) showed an effect of 50% or more. The effect is printed as a negative number. This is one part of a sample in which strong results are shown more often than they occur.
# Target: human ether-à-go-go-related gene (hERG) potassium channel (human, UniProt Q12809)
# Test: primary screen, population patch clamp on CHO cells stably expressing hERG; higher = less effect of the substance
# 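Note: peak tail current of the secondary pulse compared with the same well before compound.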
# human ether-à-go-go-related gene (hERG) potassium channel, sequence (Q12809 whole entry, looked up): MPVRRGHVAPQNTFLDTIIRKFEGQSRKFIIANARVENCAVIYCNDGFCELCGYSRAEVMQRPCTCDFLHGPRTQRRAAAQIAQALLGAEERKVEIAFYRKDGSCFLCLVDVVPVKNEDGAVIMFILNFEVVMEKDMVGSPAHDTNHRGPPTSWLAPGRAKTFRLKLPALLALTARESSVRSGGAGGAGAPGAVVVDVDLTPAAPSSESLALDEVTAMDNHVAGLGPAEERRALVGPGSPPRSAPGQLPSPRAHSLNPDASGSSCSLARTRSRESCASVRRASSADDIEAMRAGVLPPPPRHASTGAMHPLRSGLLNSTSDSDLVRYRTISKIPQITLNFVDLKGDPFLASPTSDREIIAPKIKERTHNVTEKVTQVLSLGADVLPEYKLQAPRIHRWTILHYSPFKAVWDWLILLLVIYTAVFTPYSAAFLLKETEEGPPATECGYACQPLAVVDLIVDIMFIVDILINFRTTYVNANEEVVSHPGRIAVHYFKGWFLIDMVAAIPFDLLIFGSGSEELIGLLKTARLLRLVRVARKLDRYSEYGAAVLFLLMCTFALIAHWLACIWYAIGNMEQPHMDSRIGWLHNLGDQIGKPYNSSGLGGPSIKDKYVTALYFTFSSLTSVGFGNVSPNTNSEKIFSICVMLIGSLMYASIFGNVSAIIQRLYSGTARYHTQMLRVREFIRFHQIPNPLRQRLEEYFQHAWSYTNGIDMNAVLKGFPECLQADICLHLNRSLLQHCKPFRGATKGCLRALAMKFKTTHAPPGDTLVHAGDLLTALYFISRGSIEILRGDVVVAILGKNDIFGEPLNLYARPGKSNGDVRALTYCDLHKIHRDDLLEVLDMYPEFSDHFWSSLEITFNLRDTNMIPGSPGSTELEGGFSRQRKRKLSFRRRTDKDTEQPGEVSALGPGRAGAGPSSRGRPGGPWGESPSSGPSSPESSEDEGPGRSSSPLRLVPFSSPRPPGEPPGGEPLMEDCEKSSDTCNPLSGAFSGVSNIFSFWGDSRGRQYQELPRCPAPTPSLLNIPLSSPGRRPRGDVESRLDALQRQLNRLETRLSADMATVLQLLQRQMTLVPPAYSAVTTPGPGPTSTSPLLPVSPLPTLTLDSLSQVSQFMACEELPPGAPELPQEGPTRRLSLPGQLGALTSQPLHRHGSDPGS
row,SMILES,"hERG current change (%, negative = inhibition) at 10uM [%]"
1,CCC1CCCCN1CC(=O)Nc1cc(C)nn1-c1nc(C)cc(C)n1 (stereo not drawn),-58.8
2,COc1ccc2cc(C(c3nnnn3C3CCCC3)N3CCCCCC3)c3nnnn3c2c1 (stereo not drawn),15.9
3,CC(C)=NN/C(N)=N/C(=S)Nc1ccc(C)cc1,-3.24
4,CCc1ccc(NC(=O)C(=O)N/N=C(\C)CC(=O)Nc2ccccn2)cc1,-8.33
5,C/C(=N/NC(N)=S)c1ccccc1[N+](=O)[O-],7.13
6,Cc1cccc(C(=O)Oc2ccccc2C(=O)N2CCOCC2)c1,-8.06
7,CSc1nc(N(C)NC(=O)c2ccc(Cl)cc2)c2ccccc2n1,2.16
8,Cc1ccc(S(=O)(=O)N(CC(=O)Nc2cccnc2)c2cccc([N+](=O)[O-])c2)cc1,-56.6
9,O=C(CCCc1nc(-c2ccccc2Cl)no1)NCc1cccnc1,-2.1
10,Cc1nc2nc(C)c(CCC(=O)NCCC3=CCCCC3)c(C)n2n1,4.49
11,COc1ccc2[nH]c(C)c(CCNC(=S)Nc3cccc(C)c3C)c2c1,15.9
12,CCc1ccc(OCC(=O)NCC(c2ccc(Cl)cc2)N2CCCCC2)cc1 (stereo not drawn),-6.4
13,COc1ccc(-n2nnnc2SCc2nc3ccccc3s2)cc1,-5.94
14,O=C(NCc1cccnc1)c1ccc(=O)oc1,-8.85
15,CC(=O)N1CCN(Cc2nc3cc(NC(=O)COc4ccccc4)ccc3n2C)CC1.Cl,0.239
16,COC1=CC(=O)OC12CCCCC2,8.91
17,COc1ccc(OCC(=O)Nc2ccc3c(c2)nc(CCNC(C)=O)n3C)cc1,13.1
18,O=C1COc2ccc(C(=O)COC(=O)Cc3ccc(F)cc3)cc2N1,-23.8
19,O=C(CCCn1c(SCc2cccc([N+](=O)[O-])c2)nc2ccccc2c1=O)NCC1CCCO1 (stereo not drawn),-59.7
20,O=C(/C=C/c1ccccc1)N1CCN(Cc2nc3ccccc3c(=O)[nH]2)CC1,-64.7

row,SMILES,"hERG current change (%, negative = inhibition) at 10uM [%]"
1,Nc1nc2ccccc2n1CCOc1ccccc1Cl,-3.5
2,CC(C)(C)c1ccc(C(=O)N2CCN(CCNC(=O)C(=O)NCc3ccccc3)CC2)cc1,-57
3,Cc1ccc(-c2c(C(=O)N3CCOCC3)oc(=O)c3ccccc23)cc1,-17.8
4,COc1ccc(Cl)cc1NC(=O)CNC(c1ccccc1)c1ccccc1,12.6
5,CCOc1ncccc1C(=O)Nc1ccc(F)c(Cl)c1,24.1
6,O=C1c2ccccc2N2C(=O)c3ccccc3[C@H]2N1c1ccccc1,-22.4
7,O=C(Nc1ccccc1)OCc1cn(-c2ccc(Cl)cc2)nn1,22.3
8,CN(C)CCCN(C(=O)c1ccc2c(c1)CCCC2)c1nc2ccc(F)cc2s1.Cl,-66.9
9,O=C(CCNC(=O)c1ccc([N+](=O)[O-])cc1)Nc1ccc(S(=O)(=O)N2CCOCC2)cc1,2.67
10,Cc1ccccc1C(=O)NCCc1nnc(SCC(=O)Nc2nc(-c3ccccc3)cs2)n1C,7.36
11,CC(=O)c1ccc(OCc2cc(=O)n3ccsc3n2)cc1,-1.4
12,CCOC(=O)C1CCCN(CCC(=O)Nc2c(C(=O)OC)[nH]c3cc(OC)ccc23)C1 (stereo not drawn),-59.6
13,O=C(CCC(=O)NNC(=O)COc1ccc(Br)cc1Br)NCc1ccccc1,16.9
14,CCOC(=O)N1CCC(NC(=O)c2cccc3c2C(=O)N(CCOC)C3)CC1,-1.34
15,CCC(=O)c1ccc(N2CCN(C(=O)c3ccc(Br)cc3)CC2)c(F)c1,-16
16,CCCC(C)C1(CC)C(=O)NC(=Nc2ccc(F)cc2)NC1=O (stereo not drawn),17.5
17,CN(C(=O)CC1C(=O)NCCN1Cc1cccc(F)c1F)C1CC(C)(C)NC(C)(C)C1 (stereo not drawn),26.1
18,CS(=O)(=O)c1ccc(-c2nnc(NC(=O)c3cccc(N4C(=O)CCC4=O)c3)o2)cc1,6.65
19,COc1cccc(NC(=O)CN(C)CC(=O)Nc2ccc(C)c([N+](=O)[O-])c2)c1,-15.8
20,Br.CCCn1c(=N)n(CC(=O)O)c2ccccc21,-5.8

row,SMILES,"hERG current change (%, negative = inhibition) at 10uM [%]"
1,Cc1cccc2nc(CSc3nnnn3-c3ccccc3)cn12,-41.5
2,CCc1cc2c(CN3CCN(Cc4ccccc4)CC3)cc(=O)oc2cc1O,-35.5
3,COCCNC(C(=O)Nc1cc(Cl)cc(Cl)c1)c1ccccc1 (stereo not drawn),-16.4
4,COc1ccccc1N1CCN(CCCCOc2ccc(F)cc2)CC1.Cl,-72.8
5,OCC1(Cc2ccccc2F)CCCN(Cc2c(F)ccc(F)c2F)C1 (stereo not drawn),-55.5
6,Cl.O=C(O)c1ccc(CNCc2ccccc2F)cc1,5.98
7,COc1ccccc1N1CCN(c2ncc(C(=O)N3CCN(c4cccc(Cl)c4)CC3)c3ccccc23)CC1,-10.7
8,O=C(Nc1ccnn1C1CCN(Cc2ccccc2)CC1)c1ccccc1Cl,-76.1
9,O=C(NCc1ccncc1)Nc1cc(Cl)ccc1Cl,-8.6
10,CCC(C)N(C(=O)COC(=O)CNC(=O)c1ccccc1F)C1CCS(=O)(=O)C1 (stereo not drawn),4.36
11,CC(C)N1CCC(N2CCN(C/C=C/c3ccccc3)CC2CCO)CC1 (stereo not drawn),-7.17
12,CCN1CCCC1CNC(=O)C(=O)Nc1cccc(OC)c1 (stereo not drawn),-1.67
13,Cc1c(Cl)c([N+](=O)[O-])nn1CCCC(=O)Nc1cccnc1,-2.96
14,O=C(O)c1ccc(SCc2cnc(Cl)s2)cc1,-70
15,CC(C)CNS(=O)(=O)c1ccc(CCC(=O)N2CCN(c3ccc(F)cc3)CC2)cc1,-50.3
16,NC(=O)Cn1cc(C(=O)C(=O)N2CCOCC2)c2ccccc21,1.6
17,CCN(CC)S(=O)(=O)c1ccc(N2CCN(C)CC2)c(NC(=O)CSCC(=O)Nc2cccc(C)c2)c1,-13
18,CC(C)(C)NC(=O)CN(Cc1cccs1)C(=O)C1COc2ccccc2O1 (stereo not drawn),-14.7
19,COc1ccc(NC(=O)c2cc3ccccc3[nH]2)cc1,15.4
20,C/C(=N/NC(=O)c1ccncc1)c1ccc(NC(=O)c2ccccc2)cc1,7.92
